# Results reported in PubChem BioAssay (Tox21).
# Records with an inconclusive call do not appear. The source made the active and inactive calls. Calls follow the shape of the full dose curve.
# Experiment: qHTS assay for small molecule agonists of the antioxidant response element (ARE) signaling pathway - cell viability counter screen (AID 743203); also: nearly all actives have a fitted effect of over 55% in size
# Conditions: ARE-bla HepG2 viability, CellTiter-Glo luminescence, 16 h; series mostly up to 73.3 µM
# Description: National Center for Advancing Translational Sciences [NCATS]
# NIH Chemical Genomics Center [NCGC]
# U.S. Environmental Protection Agency [EPA]
# National Institutes of Environmental Health Sciences [NIEHS]
# National Toxicology Program [NTP]
# U.S. Food and Drug Administration [FDA]
# Oxidative stress has been implicated in the pathogenesis of a variety of diseases ranging from cancer to neurodegeneration. The antioxidant response element (ARE) signaling pathway plays an important role in the amelioration of oxidative stress. The CellSensor ARE-bla HepG2 cell line (Invitrogen) can be used for analyzing the Nrf2/antioxidant response signaling pathway. Nrf2 (NF-E2-related factor 2) and Nrf1 are transcription factors that bind to AREs and activate these genes. The CellSensor ARE-bla Hep G2 cell line contains a beta-lactamase reporter gene under control of the Antioxidant Response Element (ARE) stably integrated into HepG2 cells. The activation of the report gene under culture conditions can be detected by fluorescence intensity. This cell line has been used to screen the Tox21 10K compound library to identify agonists that induce oxidative stress. The cytotoxicity of the Tox21 compound library against the ARE-bla cell line was tested in parallel by measuring the cell viability using CellTiter-Glo assay (Promega, Madison, WI) in the same wells.
# Tox21 Assay Protocol Summary:
# ARE-bla HepG2 cells were dispensed at 2,000 cells/5 ul/well in 1536-well white wall/solid bottom plates using a Multidrop Combi (ThermoFisher Scientific, Waltham, MA) dispenser. After the assay plates were incubated at 37C/5% CO2 for 5 hrs, 23 nL of compounds dissolved in DMSO, positive controls or DMSO only was transferred to the assay plate by a pintool work station (Kalypsys, San Diego, CA). The plates were incubated at 37C/5% CO2 for 16 hrs, followed by addition of 4 ul/well of CellTiter-Glo reagent into the assay plates using a Flying Reagent Dispenser (Aurora Discovery, San Diego, CA). After 30 min incubation at room temperature, the luminescence intensity in the assay plates was measured using a ViewLux (PerkinElmer, Shelton, CT) plate reader.
row,Compound,outcome
1,CC(O)COC(C)(C)C (stereo not given),inactive
2,COc1c2occc2c(OC)c2c(=O)cc(C)oc12,inactive
3,CC(C)(C)NC[C@H](O)COc1cccc2c1CCCC2=O,inactive
4,CCC(=O)CC,inactive
5,CC(=O)O[Si](C)(OC(C)=O)OC(C)=O,inactive
6,COC(=O)c1ccccc1C(=O)O,inactive
7,CCCCCCCCCCOC(C)=O,inactive
8,CN(C)CCCO[C@@H]1[C@H]2OC(C)(C)O[C@H]2O[C@@H]1C(O)CO (stereo not given in full),inactive
9,O=C(O)CNC(=O)CNC(=O)CNC(=O)CSC(=O)c1ccccc1,inactive
10,NCCOCCN,inactive
11,ONc1ccccc1,inactive
12,Cc1ccnc(N)c1,inactive
13,CC(=O)OC1CCCCC1C(C)(C)C (stereo not given),inactive
14,O=Cc1ccccc1Cl,inactive
15,COc1nc(N)nc2nc[nH]c12,inactive
16,Nc1nnnn1-c1ccccc1,inactive
17,C/C=C(\C)C(C)=O,inactive
18,CCCC(=O)Nc1ccc(OCC(O)CNC(C)C)c(C(C)=O)c1 (stereo not given),inactive
19,COc1cc(OC)nc(O[C@H](C(=O)O)C(OC)(c2ccccc2)c2ccccc2)n1,inactive
20,CN(C)CCN(C)CCO,inactive

row,Compound,outcome
1,CC(C)CCOC(=O)c1ccccc1,inactive
2,COP(=O)(O)OP(=O)(O)OC,inactive
3,CC(C)CO,inactive
4,CCOc1cccc(N)c1,inactive
5,Cc1c(C(=O)c2c[nH]n(C)c2=O)ccc(S(C)(=O)=O)c1C1=NOCC1,inactive
6,CCCSSCCC,inactive
7,O=C(O)[C@H](O)c1ccccc1,inactive
8,CCOc1ccccc1OCC1CNCCO1 (stereo not given),inactive
9,OCC1(CO)COCOC1,inactive
10,CCNC(=O)NCc1cccc(Cl)c1,inactive
11,CC1=C(C(=O)O)N2C(=O)[C@@H](NC(=O)[C@H](N)c3ccccc3)[C@H]2SC1,inactive
12,CC(Oc1cc(Cl)ccc1Cl)C(=O)O (stereo not given),inactive
13,N#CCC(=O)NN,inactive
14,CC(=O)OCC(=O)Nc1cc(C#N)cc(NC(=O)COC(C)=O)c1Cl,inactive
15,CC1CC(=O)CC(C)(C)C1 (stereo not given),inactive
16,CC1=NN(c2ccc(S(=O)(=O)O)cc2)C(=O)C1,inactive
17,Cc1cc(C)c(C(=O)O)c(C)c1,inactive
18,CC(C)OC(=O)CCC(=O)OC(C)C,inactive
19,Cc1cccc(Cl)c1,inactive
20,O=Cc1cc2ccccc2o1,inactive
